The assay deals with Human papillomavirus type 1a protein E7 (residues 44-93). The experiment in a line: small molecules binding HPV E7 44-93 – biochemical, small-molecule microarray, residues 44-93, 635 nm fluorescence, primary screen (AID 1108).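 Further: E7 fragment applied at 1 µg/mL in TBST for 1 h at 4 C; score combines spot fluorescence with its signal to noise ratio.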 The conditions noted are these: fluorescence 635 nm, higher = more signal.
For `CCOC(=O)[C@H](Cc1ccccc1)NC(=O)CCC1CC(OC(=O)NCc2cccc3ccccc23)CC2(CCCC(COC(=O)NCCOc3ccccc3)O2)O1` (stereo not given in full), the composite z-score came to 1.35.

As for `CCc1cc2c(nc1CC)CCN(CCC(C)=NOC[C@@H](C)[C@H](OCc1ccccc1)C(C)C)C2`, the composite z-score is -0.461.

On to `O=C1CCCC=C1C(O)C1CCCCC1` (stereo not given), for which the composite z-score was -0.64.

With `CC(C)=CCCC(C)=CCON=C1C[C@@H](O)[C@@H](O)[C@@H]2[C@@H]3C(=O)N(Cc4ccc5c(c4)OCO5)C(=O)[C@@H]3CC[C@@H]12`, the composite z-score was 0.909.

Turning to `CC(C)=CCCC(C)=CCON=C1[C@H]2CCn3c(=O)n(-c4ccccc4)c(=O)n3[C@H]2[C@H](O)[C@@H]2O[C@H]12`, the composite z-score worked out at 1.35.

Take `C=CCOCC1CN2[C@@H](CC[C@@H](C)[C@@H]2c2ccc(Br)cc2)C(=O)O1` (stereo not given in full): the composite z-score is 0.157.

Regarding `CCCC[C@H]1CN2[C@@H](CC[C@@H](C)[C@@H]2c2ccc(Br)cc2)C(=O)O1`, the composite z-score was 1.01.

As for `CC(C)CON=C1[C@H]2CCn3c(=O)n(C)c(=O)n3[C@H]2[C@H](O)[C@@H]2O[C@H]12`, the composite z-score amounted to 0.274.

Consider `O=C1C=C[C@@H](O)[C@@H]2[C@@H]3C(=O)N(c4cccc(Oc5ccccc5)c4)C(=O)[C@@H]3CC[C@@H]12`, for which the composite z-score was 0.242.

`Cc1cc(C)c(-c2cc([C@H](C)ON=C[C@@H](C)[C@H](OCc3ccccc3)C(C)C)on2)c(C)c1` showed a composite z-score of -1.42.

Compound `C[C@@H]1C=CCC(=O)OC[C@H](C)C(=O)N[C@@H](Cc2ccccc2)C(=O)OC1` registered a composite z-score of -0.118.

Consider `CCOC(=O)NN=C1C[C@@H](O)[C@@H](O)[C@@H]2[C@@H]3C(=O)N(C[C@@H]4CCCO4)C(=O)[C@@H]3CC[C@H]12`, for which the composite z-score is 0.463.

The compound `COc1ccc(-c2cnnc(CCCn3ccnc3-c3ccccc3)n2)cc1` yielded a composite z-score of 0.412.

`CCOC(=O)[C@H](Cc1ccccc1)NC(=O)CCC1CC(OC(=O)NCc2ccc3c(c2)OCO3)CC2(CCCC(COC(=O)NCCc3ccc(Cl)cc3)O2)O1` (stereo not given in full) had a composite z-score of 1.14.

On to `CCO[C@H](c1cc(OC)cc([N+](=O)[O-])c1OC)[C@H](C)[C@@H](OC)[C@H](C)C=CCC(=O)OC`, for which the composite z-score was 0.488.

Compound `CCN(CC)CC(O)CN1CCCCc2nc(C)c(C)cc21` (stereo not given) displayed a composite z-score of -0.0592.

As for `O=C1CCCC=C1C(O)c1ccc([N+](=O)[O-])cc1` (stereo not given), the composite z-score is -0.607.

In turn, `CCOC(=O)[C@H](Cc1ccccc1)NC(=O)CCC1CC(OC(=O)NCCc2ccc(F)cc2)CC2(CCCC(COC(=O)NCCOc3ccccc3)O2)O1` (stereo not given in full) showed a composite z-score of 1.4.

Regarding `COC(=O)[C@H](Cc1ccccc1)NC(=O)[C@@H](C)CO`, the composite z-score is -0.0054.

`CCOC(=O)CCN1C(=O)[C@H]2[C@H]3[C@H](O)[C@H](O)CC(=NOCC=C(C)CCC=C(C)C)[C@H]3CC[C@H]2C1=O`: the composite z-score is -0.11.

The compound `O=C1[C@H]2[C@H]3[C@H](O)[C@H](O)CC(=NO[C@@H]4O[C@H](CO)[C@@H](O)[C@H](O)[C@H]4O)[C@H]3CC[C@H]2C(=O)N1c1ccc(F)cc1F` returned a composite z-score of 0.491.

With `O=C1[C@H]2[C@H]3[C@H](O)[C@H](O)CC(=NOCc4ccccc4)[C@@H]3CC[C@H]2C(=O)N1c1cccc(Oc2ccccc2)c1`, the composite z-score worked out at 1.32.

For the compound `O=C1C2=CC[C@H]3C(=O)N(C[C@@H]4CCCO4)C(=O)[C@H]3[C@H]2[C@H](O)[C@@H]2O[C@H]12`, the composite z-score turned out to be 0.0207.

Compound `CCOC(=O)[C@H](CC(C)C)NC(=O)CCC1CC(OC(=O)NCc2ccc3c(c2)OCO3)CC2(CCCC(COC(=O)NCc3ccccc3)O2)O1` (stereo not given in full) gave a composite z-score of 1.37.

The compound `CON=C(C)CCN1CCCc2nc(C)c(C)cc21` yielded a composite z-score of 0.365.

The values above are taken from PubChem BioAssay.
